# Assay results: PubChem BioAssay (EPA / NIEHS)
# Records with an inconclusive call do not appear. Calls of active or inactive are those of the source. How the source made its calls, unless noted: active means hit-call score of the fitted dose curve at least 0.9, where 1 is the maximum; inactive means score below 0.9.
# Legend:
# [1] = biological target: Estrogen receptor (Homo sapiens) (UniProt P03372); assay: CCTE_Deisenroth_AIME_96WELL_LUC_Active: CCTE's 96-well Estrogen Receptor Transactivation Assay with AIME metabolic competence (ERTA luciferase; metabolism positive), Deisenroth Lab (AID 2284023; active means hit-call score of the fitted dose curve at least 0.9, where 1 is the maximum)
# Chain of Estrogen receptor (Homo sapiens) (P03372 whole entry, looked up): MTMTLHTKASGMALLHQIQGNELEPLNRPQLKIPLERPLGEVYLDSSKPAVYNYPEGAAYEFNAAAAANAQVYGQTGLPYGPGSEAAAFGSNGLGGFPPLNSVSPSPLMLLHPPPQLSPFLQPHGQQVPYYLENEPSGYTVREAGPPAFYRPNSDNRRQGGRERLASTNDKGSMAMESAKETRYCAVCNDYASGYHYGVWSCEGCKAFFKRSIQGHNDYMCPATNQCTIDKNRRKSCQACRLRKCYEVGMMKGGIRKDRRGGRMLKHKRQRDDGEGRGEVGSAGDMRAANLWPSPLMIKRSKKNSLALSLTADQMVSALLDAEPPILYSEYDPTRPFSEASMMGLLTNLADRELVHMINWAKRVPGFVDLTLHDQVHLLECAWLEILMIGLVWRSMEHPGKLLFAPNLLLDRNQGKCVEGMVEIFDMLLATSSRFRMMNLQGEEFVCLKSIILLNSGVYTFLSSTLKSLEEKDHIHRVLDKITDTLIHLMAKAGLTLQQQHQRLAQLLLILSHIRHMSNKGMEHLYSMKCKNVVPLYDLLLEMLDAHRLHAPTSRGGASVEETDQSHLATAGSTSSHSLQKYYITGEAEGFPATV
# In short: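 Chemicals pre-incubated 2 h with alginate-immobilized phenobarbital/beta-naphthoflavone-induced male Sprague Dawley rat liver S9, then medium transferred to VM7Luc4E2 cells for 24 h luciferase read-out. 10-point series 0.002 - 200 uM; fitted relative to 17beta-estradiol.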
# [2] = biological target: Estrogen receptor (Homo sapiens) (UniProt P03372); assay: CCTE_Deisenroth_AIME_96WELL_LUC_Inactive: CCTE's 96-well Estrogen Receptor Transactivation Assay without AIME metabolic competence (ERTA luciferase; metabolism negative), Deisenroth Lab (AID 2284025; active means hit-call score of the fitted dose curve at least 0.9, where 1 is the maximum)
# In short: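 VM7Luc4E2 breast cells, luciferase read 24 h after dosing with medium pre-incubated 2 h on alginate-water lids (metabolism negative). 10-point series 0.002–200 uM, single technical replicate, n≥4; fit relative to 17beta-estradiol.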
# [3] = tested on: Brachyury (BRA) Protein Expression, Deisenroth Lab, TBXT (gene 6862); assay: CCTE_Deisenroth_DEVTOX-GLR_legacy_Bra: (Legacy) CCTE's DevTox GLR-Endo Assay Evaluation of Brachyury (BRA) Protein Expression, Deisenroth Lab (AID 2284329)
# In short: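 RUES2-GLR human pluripotent cells are differentiated for 48 h and receive two chemical exposures 24 h apart, at 10 concentrations from 1 nM to 200 uM. Cells are fixed, nuclei stained and imaged. Bra+ cells are those with mean Bra intensity over 5x BMAD above the pluripotent control median, expressed as a percentage of cell count, after subtracting the 0.2% DMSO control median.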
# [4] = CCTE_Deisenroth_DEVTOX-GLR_legacy_CellCount: (Legacy) Viability Assessment in CCTE's DevTox GLR-Endo Assay, Deisenroth Lab (AID 2284331); settings: actives raise or lower the signal
# In short: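 Human pluripotent RUES2-GLR cells differentiated 48 h with two 24-h-interval exposures, 10-point 1 nM–200 uM series, 0.2% DMSO. Fixed nuclei counted by high-content imaging (5 fields/well); bidirectional fit vs DMSO, n≥4.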
# [5] = tested on: SRY-box transcription factor 17 (SOX17) Protein Expression, Deisenroth Lab, SOX17 (gene 64321); assay: CCTE_Deisenroth_DEVTOX-GLR_legacy_Sox17: (Legacy) CCTE's DevTox GLR-Endo Assay Evaluation of SRY-box transcription factor 17 (SOX17) Protein Expression, Deisenroth Lab (AID 2284341); settings: actives raise or lower the signal
# In short: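 RUES2-GLR human pluripotent cells differentiated toward endoderm for 48 h, dosed twice at 24 h intervals (1 nM–200 uM, 10 points). Imaging gives % SOX17+ cells (intensity >5x BMAD above pluripotent control median); bidirectional fit versus 0.2% DMSO.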
# [6] = tested on: SRY-box transcription factor 2 (SOX2) Protein Expression, Deisenroth Lab, SOX2 (gene 6657); assay: CCTE_Deisenroth_DEVTOX-GLR_legacy_Sox2: (Legacy) CCTE's DevTox GLR-Endo Assay Evaluation of SRY-box transcription factor 2 (SOX2) Protein Expression, Deisenroth Lab (AID 2284346)
# In short: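 RUES2-GLR human pluripotent cells were differentiated for 48 h with two chemical doses 24 h apart, over 1 nM-200 uM. Sox2+ cells were those above 5x BMAD of the endoderm-control median; percent Sox2+ minus the 0.2% DMSO median was used, from n=4 replicates.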
# [7] = tested on: SRY-box transcription factor 17 (SOX17) Protein Expression, Deisenroth Lab, SOX17 (gene 64321); assay: CCTE_Deisenroth_DEVTOX-GLR_Endo_SOX17: CCTE's DevTox GLR-Endo Assay Evaluation of SRY-box transcription factor 17 (SOX17) Protein Expression, Deisenroth Lab (AID 2284413)
# In short: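 RUES2-GLR human pluripotent cells were differentiated toward endoderm for 48 h and received two compound doses 24 h apart (1 nM - 200 uM, 10 points). High-content imaging of fixed cells gave the percent SOX17+ cells per cell count, expressed as percent change versus 0.2% DMSO.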
# [8] = tested on: Brachyury (BRA) Protein Expression, TBXT (gene 6862); assay: CCTE_Deisenroth_DEVTOX-GLR_Endo_BRA: CCTE's DevTox GLR-Endo Assay Evaluation of Brachyury (BRA) Protein Expression, Deisenroth Lab (AID 2284417)
# In short: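 RUES2-GLR pluripotent cells differentiated 48 h with two chemical exposures 24 h apart, 10-point range 1 nM - 200 uM. Percentage of BRA+ cells per total count by high-content imaging, minus 0.2% DMSO control.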
# [9] = CCTE_Deisenroth_DEVTOX-GLR_Endo_CellCount: Viability Assessment in CCTE's DevTox GLR-Endo Assay, Deisenroth Lab (AID 2284420)
# In short: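 RUES2-GLR human pluripotent cells seeded 24 h, then differentiated 48 h with two chemical exposures at 24 h intervals (10-point, 1 nM - 200 uM). Fixed, nuclear-stained, imaged; nuclei counts give % change in cell count versus 0.2% DMSO.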
# [10] = tested on: SRY-box transcription factor 17 (SOX17) Protein Expression, Deisenroth Lab, SOX17 (gene 64321); assay: CCTE_Deisenroth_DEVTOX-GLR_Pluri_SOX17: CCTE's DevTox GLR-Pluri Assay Evaluation of SRY-box transcription factor 17 (SOX17) Protein Expression, Deisenroth Lab (AID 2284427; active means hit-call score of the fitted dose curve at least 0.9, where 1 is the maximum)
# In short: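 RUES2-GLR human pluripotent cells were seeded 24 h, then differentiated 48 h in defined media with two chemical exposures 24 h apart (10-point series, 1 nM - 200 uM). Fixed, nuclear-stained cells were imaged; %SOX17+ cells minus 0.2% DMSO control reported.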
# [11] = tested on: SRY-box transcription factor 2 (SOX2) Protein Expression, Deisenroth Lab, SOX2 (gene 6657); assay: CCTE_Deisenroth_DEVTOX-GLR_Pluri_SOX2: CCTE's DevTox GLR-Pluri Assay Evaluation of SRY-box transcription factor 2 (SOX2) Protein Expression, Deisenroth Lab (AID 2284428)
# In short: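 Human pluripotent RUES2-GLR cells were seeded 24 h, then differentiated 48 h in defined media with two chemical doses at 24-h intervals (10-point, 1 nM–200 uM). Nuclear-stained cells were imaged; SOX2+ cells/cell count gave percent change versus 0.2% DMSO control.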
# [12] = tested on: Brachyury (BRA) Protein Expression, Deisenroth Lab, TBXT (gene 6862); assay: CCTE_Deisenroth_DEVTOX-GLR_Pluri_BRA: CCTE's DevTox GLR-Pluri Assay Evaluation of Brachyury (BRA) Protein Expression, Deisenroth Lab (AID 2284429; active means hit-call score of the fitted dose curve at least 0.9, where 1 is the maximum)
# In short: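 RUES2-GLR human pluripotent cells differentiated 48 hours with two chemical exposures 24 hours apart, 10-point series 1 nM–200 uM. Fixed, nuclear-stained, imaged; endpoint is percent BRA+ cells minus 0.2% DMSO control.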
# [13] = CCTE_Deisenroth_DEVTOX-GLR_Pluri_CellCount: Viability Assessment in CCTE's DevTox GLR-Pluri Assay Evaluation of Total Cell Counts, Deisenroth Lab (AID 2284430)
# In short: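 RUES2-GLR human pluripotent cells, seeded 24 h, then differentiated 48 h with two chemical exposures 24 h apart; 10-point series 1 nM - 200 uM. Fixed, nuclear-stained, imaged (5 fields/well); nuclei count as % change vs 0.2% DMSO.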
SMILES,AC50 [1],AC50 [2],outcome [3],AC50 [4],AC50 [5],AC50 [6],AC50 [7],AC50 [8],AC50 [9],outcome [10],AC50 [11],AC50 [12],outcome [13]
C(#Cc1ccccc1)c1ccccc1,32.3 µM (active),28.5 µM (active),,,,,,,,,,,
Nc1cccc2c1C(=O)N(C1CCC(=O)NC1=O)C2=O (stereo not drawn),,,inactive,0.272 µM (active),0.067 µM (active),155 µM (active),0.0587 µM (active),29.5 µM (active),0.281 µM (active),inactive,1.04 µM (active),25.1 µM (active),inactive
